Data published in PubChem BioAssay (Tox21).
Inconclusive results are not listed. Values without a mark were called inactive. The source made the active and inactive calls. The call rests on the fitted dose curve; in most records, active means well fitted cell-killing curve with a large enough effect in the repeat runs; inconclusive means weak or mixed curves, or effect the other way; inactive means flat fitted curve, though single readings scatter.

Test: qHTS assay to identify small molecule agonists of the androgen receptor (AR) signaling pathway in the presence of an antagonist - cell viability counter screen (AID 1259379);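 further: MDA-kb2 human breast cancer cells carrying an MMTV luciferase reporter; nearly all actives have a fitted effect of over 25% in size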
Settings: MDA-kb2 viability, CellTiter-Fluor, 16 h; series mostly up to 92.4 µM
How it was run: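 Seed MDA-kb2 at 3,000 cells/well; incubate 5 hr, 37C, 0% CO2. Add nilutamide to 3.0uM final, then pin compounds at 15 concentrations. Incubate 16 hr. Add CellTiter-Fluor at 15 hr, read fluorescence after 1 hr.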
On the % scale 0 is the no-effect control and ±100 the full control effect.

Row | Structure (SMILES) | outcome | activity change, negative = cytotoxicity
1 | CC(=O)OCC(=O)Nc1cc(C#N)cc(NC(=O)COC(C)=O)c1Cl | inactive | 
2 | c1ccc(B(c2ccccc2)c2ccccc2)cc1 | inactive | 
3 | Cc1ccnc(N)c1 | inactive | 
4 | CCn1cc(C(=O)O)c(=O)c2cnc(N3CCCC3)nc21 |  | 0.387% [at 8.39 µM]
5 | CC(Oc1cc(Cl)ccc1Cl)C(=O)O (configuration not stated) | inactive | 
6 | C/C=C(\C)C(C)=O | inactive | 
7 | CCOCCOCC | inactive | 
8 | c1ccc2cnccc2c1 | inactive | 
9 | CCCCCCCCCCCCCBr | inactive | 
10 | CCC(C(=O)OCCN1CCOC(c2ccccc2)C1C)c1ccccc1 (configuration not stated) | inactive | 
11 | O=C[O][Al]([O]C=O)[O]C=O | inactive | 
12 | CN(C)CCN(C)CCO | inactive | 
13 | Cc1ccc(C(C)NC(=O)[C@@H](NC(=O)OC(C)C)C(C)C)cc1 (some centres not stated) | inactive | 
14 | CC1(C)CC(OC(=O)CCCCCCCCC(=O)OC2CC(C)(C)NC(C)(C)C2)CC(C)(C)N1 |  | 0.897% [at 19 µM]
15 | CC(=O)O[C@H]1C[C@@H]2CC[C@@]1(C)C2(C)C | inactive | 
16 | [O]=[Mo](=[O])=[O] |  | 2.34% [at 19 µM]
17 | C=CC/C=C/C | inactive | 
18 | CSc1cnccn1 | inactive | 
19 | [O-][n+]1cccc(/C(Cl)=N/OC[C@@H](O)CN2CCCCC2)c1 | inactive | 

Row | Structure (SMILES) | outcome | activity change, negative = cytotoxicity
20 | COC(=O)CCCCC(CCSS/C(CCO)=C(\C)N(C=O)Cc1cnc(C)nc1N)SC(C)=O (configuration not stated) | inactive | 
21 | c1ccc(-c2nn[nH]n2)cc1 | inactive | 
22 | C=CCSSCCC | inactive | 
23 | O=C1CCCCO1 | inactive | 
24 | CC1=C(O)C(=O)C(C)O1 (configuration not stated) | inactive | 
25 | COc1nc(N)nc2nc[nH]c12 | inactive | 
26 | O=C(O)CSCC(=O)NC1CCSC1=O (configuration not stated) | inactive | 
27 | CC(C)C[C@@H]1[C@H](c2ccccc2)OC(=O)N1CCCN1CCCCCC1 | inactive | 
28 | CC(=O)c1cc(C)oc1C | inactive | 
29 | C=C(C)[C@@H]1CC=C(C)C(=O)C1 | inactive | 
30 | CC12CCC(C1)C(C)(C)C2O (configuration not stated) | inactive | 
31 | Cc1c(NC(=O)c2cccnc2)c(=O)n(-c2ccccc2)n1C | inactive | 
32 | CC(=O)C(C)O (configuration not stated) | inactive | 
33 | CN(C)CC/C=C1/c2ccccc2COc2ccc(CC(=O)O)cc21 | inactive | 
34 | CC(=O)CCC1=C(C)CCCC1(C)C | inactive | 
35 | CC1OCCC1=O (configuration not stated) | inactive | 
36 | O/N=C/C=N/O | inactive | 
37 | CCOC(CN1CCN(CC(C)C(=O)c2ccccc2)CC1)c1ccccc1 (configuration not stated) |  | -6.08% [at 19 µM]

Test: qHTS assay to identify small molecule agonists of the estrogen receptor beta (ER-beta) signaling pathway - cell viability counter screen (AID 1259380); further: nearly all actives have a fitted effect of over 30% in size
Settings: ER-beta-bla HEK293T viability, CellTiter-Glo luminescence, 16 h; series mostly up to 92.4 µM
How it was run: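 CellTiter-Glo read, 30 min RT, same wells as bla assay; cells ER-beta-UAS-bla HEK293T; 16 hr compound, 37C; medium 2% charcoal-stripped FBS.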

Row | Structure (SMILES) | outcome | activity change, negative = cytotoxicity
38 | CC(=O)OCC(=O)Nc1cc(C#N)cc(NC(=O)COC(C)=O)c1Cl | inactive | 
39 | Cc1ccnc(N)c1 | inactive | 
40 | CCn1cc(C(=O)O)c(=O)c2cnc(N3CCCC3)nc21 |  | 2.48% [at 8.39 µM]
41 | CC(Oc1cc(Cl)ccc1Cl)C(=O)O (configuration not stated) | inactive | 
42 | C/C=C(\C)C(C)=O | inactive | 
43 | CCOCCOCC | inactive | 
44 | c1ccc2cnccc2c1 | inactive | 
45 | CCCCCCCCCCCCCBr | inactive | 
46 | CCC(C(=O)OCCN1CCOC(c2ccccc2)C1C)c1ccccc1 (configuration not stated) | inactive | 
47 | O=C[O][Al]([O]C=O)[O]C=O | inactive | 
48 | CN(C)CCN(C)CCO | inactive | 
49 | Cc1ccc(C(C)NC(=O)[C@@H](NC(=O)OC(C)C)C(C)C)cc1 (some centres not stated) | inactive | 
50 | CC(=O)O[C@H]1C[C@@H]2CC[C@@]1(C)C2(C)C | inactive | 
51 | [O]=[Mo](=[O])=[O] |  | 3.4% [at 19 µM]
52 | C=CC/C=C/C | inactive | 
53 | CSc1cnccn1 | inactive | 
54 | [O-][n+]1cccc(/C(Cl)=N/OC[C@@H](O)CN2CCCCC2)c1 | inactive | 
55 | COC(=O)CCCCC(CCSS/C(CCO)=C(\C)N(C=O)Cc1cnc(C)nc1N)SC(C)=O (configuration not stated) | inactive | 

Row | Structure (SMILES) | outcome | activity change, negative = cytotoxicity
56 | c1ccc(-c2nn[nH]n2)cc1 | inactive | 
57 | C=CCSSCCC | inactive | 
58 | O=C1CCCCO1 | inactive | 
59 | CC1=C(O)C(=O)C(C)O1 (configuration not stated) | inactive | 
60 | COc1nc(N)nc2nc[nH]c12 | inactive | 
61 | O=C(O)CSCC(=O)NC1CCSC1=O (configuration not stated) | inactive | 
62 | CC(C)C[C@@H]1[C@H](c2ccccc2)OC(=O)N1CCCN1CCCCCC1 | inactive | 
63 | CC(=O)c1cc(C)oc1C | inactive | 
64 | C=C(C)[C@@H]1CC=C(C)C(=O)C1 | inactive | 
65 | CC12CCC(C1)C(C)(C)C2O (configuration not stated) | inactive | 
66 | Cc1c(NC(=O)c2cccnc2)c(=O)n(-c2ccccc2)n1C | inactive | 
67 | CC(=O)C(C)O (configuration not stated) | inactive | 
68 | CN(C)CC/C=C1/c2ccccc2COc2ccc(CC(=O)O)cc21 | inactive | 
69 | CC(=O)CCC1=C(C)CCCC1(C)C | inactive | 
70 | CC1OCCC1=O (configuration not stated) | inactive | 
71 | O/N=C/C=N/O | inactive | 
72 | CCOC(CN1CCN(CC(C)C(=O)c2ccccc2)CC1)c1ccccc1 (configuration not stated) |  | -10.4% [at 19 µM]
